# Laboratory results reported in PubChem BioAssay (NCATS).
# “And” between values parts separate entries of the source, which are not always exact repeats. Equal entries are not always repeated. Inconclusive results are not listed. Where a call stands in place of a potency, no number is given. The source made the active and inactive calls. Unless noted, calls follow the shape of the dose curve; as a rule, active = well fitted curve in the direction sought with a large enough effect in the repeat runs; inconclusive = weak or mixed curves; inactive = no such curve, though single readings can be large; an effect the other way counts as inactive or inconclusive.
# Experiments:
# [1] = biological target: Cytochrome P450 2D6 (Homo sapiens) (UniProt P10635); assay: Cytochrome P450 family 2 subfamily D member 6 (CYP2D6) small molecule antagonists: luciferase biochemical (cell-free) qHTS assay (AID 1645840); settings: P450-Glo CYP2D6 enzyme, luciferin luminescence, 1 h; series mostly up to 57.4 µM; also: nearly all actives have a fitted effect of over 55% in size; also: potency is read from the fitted curve at half-maximal effect
# Cytochrome P450 2D6 (Homo sapiens), sequence (P10635 whole entry, looked up): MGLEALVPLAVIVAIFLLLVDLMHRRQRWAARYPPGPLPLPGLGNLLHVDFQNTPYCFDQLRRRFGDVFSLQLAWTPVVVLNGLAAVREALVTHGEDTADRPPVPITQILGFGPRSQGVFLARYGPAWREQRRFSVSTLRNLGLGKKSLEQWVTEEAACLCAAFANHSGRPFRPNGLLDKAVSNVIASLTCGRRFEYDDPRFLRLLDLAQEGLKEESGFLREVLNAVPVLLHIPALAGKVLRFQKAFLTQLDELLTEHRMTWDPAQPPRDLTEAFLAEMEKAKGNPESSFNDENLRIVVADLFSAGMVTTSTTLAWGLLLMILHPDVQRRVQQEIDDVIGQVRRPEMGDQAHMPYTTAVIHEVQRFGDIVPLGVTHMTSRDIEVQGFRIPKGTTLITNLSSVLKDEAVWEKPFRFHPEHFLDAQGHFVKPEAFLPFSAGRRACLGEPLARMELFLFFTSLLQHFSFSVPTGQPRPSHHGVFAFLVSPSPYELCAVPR
# How it was run: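 P450-Glo CYP2D6 system: proluciferin substrate converted by enzyme to luciferin, read by luminescence proportional to activity. Enzyme-substrate mix with compound 10 min at room temperature, then NADPH regeneration 1 h before detection reagent.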
# [2] = biological target: Cytochrome P450 2C9 (Homo sapiens) (UniProt P11712); assay: Cytochrome P450 family 2 subfamily C member 9 (CYP2C9) small molecule antagonists: luciferase biochemical (cell-free) qHTS assay (AID 1645842); settings: P450-Glo CYP2C9 enzyme assay, luciferin luminescence; series mostly up to 57.4 µM; also: nearly all actives have a fitted effect of over 55% in size; also: potency is read from the fitted curve at half-maximal effect
# Cytochrome P450 2C9 (Homo sapiens), sequence (P11712 whole entry, looked up): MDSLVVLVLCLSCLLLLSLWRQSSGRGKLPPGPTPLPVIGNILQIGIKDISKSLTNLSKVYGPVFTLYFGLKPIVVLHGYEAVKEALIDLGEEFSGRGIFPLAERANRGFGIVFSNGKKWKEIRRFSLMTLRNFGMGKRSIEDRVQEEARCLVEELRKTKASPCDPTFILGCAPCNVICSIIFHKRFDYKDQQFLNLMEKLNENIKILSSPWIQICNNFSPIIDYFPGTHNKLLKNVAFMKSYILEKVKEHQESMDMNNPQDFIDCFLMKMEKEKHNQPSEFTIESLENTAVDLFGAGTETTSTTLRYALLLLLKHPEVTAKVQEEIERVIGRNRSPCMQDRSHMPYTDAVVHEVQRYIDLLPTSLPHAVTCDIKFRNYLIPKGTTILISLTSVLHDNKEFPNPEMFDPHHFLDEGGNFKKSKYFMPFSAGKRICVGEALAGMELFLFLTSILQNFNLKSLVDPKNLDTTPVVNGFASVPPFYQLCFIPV
# How it was run: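 P450-Glo CYP2C9 system: proluciferin substrate with enzyme in mix containing 0.4% BSA, 10 min at room temperature, then NADPH regeneration solution added and incubated 1 h at 37C. Detection reagent stopped reaction; luminescence read after 20 min as RLU.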
# [3] = Primary qHTS for inhibitors of nuclear receptor binding SET domain protein 2 (NSD2) in an isogenic RCH-ACV NSD2 p.E1099K mutant (9B) (AID 1645876; active = well fitted curve in the direction sought with a large enough effect; an effect the other way counts as inactive or inconclusive; also: nearly all actives have a fitted effect of over 70% in size; also: potency is read from the fitted curve at half-maximal effect); settings: RCH-ACV NSD2 E1099K (9B) viability, CellTiter-Glo, 72 h; series mostly up to 44.9 µM
# [4] = Primary qHTS for inhibitors of nuclear receptor binding SET domain protein 2 (NSD2) in an RCH-ACV wild type WT cells (2C) (AID 1645877; active = well fitted curve in the direction sought with a large enough effect; an effect the other way counts as inactive or inconclusive; also: nearly all actives have a fitted effect of over 70% in size; also: potency is read from the fitted curve at half-maximal effect); settings: RCH-ACV (leukaemia line) NSD2 WT (2C) viability, CellTiter-Glo, 72 h; series mostly up to 44.9 µM
# [5] = biological target: Cytochrome P450 3A4 (Homo sapiens) (UniProt P08684); assay: Cytochrome P450 family 3 subfamily A member 4 (CYP3A4) small molecule antagonists: luciferase qHTS assay (AID 1645841); settings: P450-Glo CYP3A4 enzyme assay, luciferin luminescence; series mostly up to 57.4 µM; also: potency is read from the fitted curve at half-maximal effect; nearly all actives have a fitted effect of over 45% in size
# Cytochrome P450 3A4 (Homo sapiens), sequence (P08684 whole entry, looked up): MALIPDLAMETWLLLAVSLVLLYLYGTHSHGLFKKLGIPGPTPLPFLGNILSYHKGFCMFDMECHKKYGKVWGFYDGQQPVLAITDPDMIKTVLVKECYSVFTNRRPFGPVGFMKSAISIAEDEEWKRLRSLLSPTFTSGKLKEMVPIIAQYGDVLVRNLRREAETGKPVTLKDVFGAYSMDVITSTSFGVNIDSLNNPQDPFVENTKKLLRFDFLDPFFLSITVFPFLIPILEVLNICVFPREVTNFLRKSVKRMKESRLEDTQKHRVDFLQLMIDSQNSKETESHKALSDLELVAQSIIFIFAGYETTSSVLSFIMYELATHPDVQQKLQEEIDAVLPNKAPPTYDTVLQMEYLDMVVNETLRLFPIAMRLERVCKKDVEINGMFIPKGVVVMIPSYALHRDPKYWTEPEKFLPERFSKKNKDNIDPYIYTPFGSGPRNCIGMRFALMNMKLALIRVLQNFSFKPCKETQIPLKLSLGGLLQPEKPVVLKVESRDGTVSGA
# How it was run: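 P450-Glo CYP3A4 enzyme with proluciferin substrate was preincubated with DMSO-dissolved compounds for 10 min at room temperature. NADPH regeneration solution started a 1 h reaction. Detection reagent stopped it, and luminescence was read after 20 min.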
# [6] = biological target: Rap guanine nucleotide exchange factor 3 (Homo sapiens) (UniProt O95398); assay: Confirmatory qHTS for agonist of cAMP-regulated guanine nucleotide exchange factor 3 (EPAC1) (AID 1645881; active = well fitted curve in the direction sought with a large enough effect; an effect the other way counts as inactive or inconclusive;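 also: EPAC1 catalysed release of BODIPY-GDP from Rap1B seen as fluorescence loss; nearly all actives have a fitted effect of over 75% in size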); settings: EPAC1 Rap1B BODIPY-GDP exchange fluorescence, 100% = cAMP control response; series mostly up to 154 µM
# Rap guanine nucleotide exchange factor 3 (Homo sapiens), sequence (O95398 whole entry, looked up): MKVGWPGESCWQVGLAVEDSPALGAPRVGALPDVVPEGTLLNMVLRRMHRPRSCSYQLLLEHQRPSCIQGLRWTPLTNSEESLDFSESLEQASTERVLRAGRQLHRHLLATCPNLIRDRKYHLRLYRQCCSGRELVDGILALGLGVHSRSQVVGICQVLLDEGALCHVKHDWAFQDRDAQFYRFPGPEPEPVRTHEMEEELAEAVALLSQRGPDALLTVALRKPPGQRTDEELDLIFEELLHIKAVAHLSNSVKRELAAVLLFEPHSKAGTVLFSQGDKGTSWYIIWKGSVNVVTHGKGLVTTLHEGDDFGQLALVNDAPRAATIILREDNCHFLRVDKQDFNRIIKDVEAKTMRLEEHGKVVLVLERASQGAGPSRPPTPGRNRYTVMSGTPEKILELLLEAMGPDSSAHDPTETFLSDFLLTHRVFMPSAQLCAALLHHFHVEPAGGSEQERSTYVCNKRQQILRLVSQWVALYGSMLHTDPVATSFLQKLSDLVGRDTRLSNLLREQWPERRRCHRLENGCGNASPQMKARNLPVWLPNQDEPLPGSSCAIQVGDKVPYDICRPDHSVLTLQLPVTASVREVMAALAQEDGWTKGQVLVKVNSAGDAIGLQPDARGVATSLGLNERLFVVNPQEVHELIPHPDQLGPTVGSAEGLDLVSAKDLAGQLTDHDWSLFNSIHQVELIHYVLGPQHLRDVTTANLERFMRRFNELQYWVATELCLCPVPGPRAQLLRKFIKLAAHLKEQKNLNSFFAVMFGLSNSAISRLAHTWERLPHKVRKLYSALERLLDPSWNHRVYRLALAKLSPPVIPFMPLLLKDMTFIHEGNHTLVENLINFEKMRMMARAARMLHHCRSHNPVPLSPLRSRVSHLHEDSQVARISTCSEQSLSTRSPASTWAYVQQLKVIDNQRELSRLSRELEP
# [7] = biological target: Rap guanine nucleotide exchange factor 4 (Homo sapiens) (UniProt Q8WZA2); assay: Confirmatory qHTS for agonist of cAMP-regulated guanine nucleotide exchange factor 4 (EPAC2) (AID 1645884; active = well fitted curve in the direction sought with a large enough effect; an effect the other way counts as inactive or inconclusive;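 also: nucleotide exchange releases bodipy-GDP from Rap1 and this lowers its fluorescence; nearly all actives have a fitted effect of over 65% in size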); settings: EPAC2 GEF activity, Rap1B-BODIPY-GDP fluorescence, percent relative to cAMP agonist control; series mostly up to 154 µM
# Rap guanine nucleotide exchange factor 4 (Homo sapiens), sequence (Q8WZA2 whole entry, looked up): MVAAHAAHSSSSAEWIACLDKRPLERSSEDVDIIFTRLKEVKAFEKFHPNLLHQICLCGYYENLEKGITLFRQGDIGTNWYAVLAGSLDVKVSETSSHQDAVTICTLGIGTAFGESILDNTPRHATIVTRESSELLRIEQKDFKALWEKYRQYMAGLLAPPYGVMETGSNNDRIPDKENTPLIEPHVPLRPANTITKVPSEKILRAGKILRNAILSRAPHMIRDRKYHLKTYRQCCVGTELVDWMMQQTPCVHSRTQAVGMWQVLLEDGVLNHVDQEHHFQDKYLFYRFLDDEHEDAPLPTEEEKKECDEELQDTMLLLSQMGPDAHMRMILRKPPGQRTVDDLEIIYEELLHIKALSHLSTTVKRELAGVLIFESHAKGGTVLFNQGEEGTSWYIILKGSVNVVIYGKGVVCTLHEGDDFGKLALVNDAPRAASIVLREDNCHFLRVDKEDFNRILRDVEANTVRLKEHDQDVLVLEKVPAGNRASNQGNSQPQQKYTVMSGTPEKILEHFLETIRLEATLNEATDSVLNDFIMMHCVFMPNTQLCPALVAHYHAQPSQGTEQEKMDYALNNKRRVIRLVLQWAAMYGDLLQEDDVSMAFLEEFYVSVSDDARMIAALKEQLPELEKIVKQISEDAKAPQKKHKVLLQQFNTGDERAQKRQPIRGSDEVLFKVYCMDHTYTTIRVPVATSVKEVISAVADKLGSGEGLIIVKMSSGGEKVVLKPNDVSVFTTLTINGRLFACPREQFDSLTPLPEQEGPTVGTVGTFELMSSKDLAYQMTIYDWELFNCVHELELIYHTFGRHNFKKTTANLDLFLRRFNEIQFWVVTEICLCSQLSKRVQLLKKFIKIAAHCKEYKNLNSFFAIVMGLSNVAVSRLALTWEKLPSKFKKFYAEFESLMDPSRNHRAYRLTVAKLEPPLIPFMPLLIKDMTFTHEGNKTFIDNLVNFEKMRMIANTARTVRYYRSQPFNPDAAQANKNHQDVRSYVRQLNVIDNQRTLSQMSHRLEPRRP
# [8] = biological target: Rap guanine nucleotide exchange factor 4 (Homo sapiens) (UniProt Q8WZA2); assay: Confirmatory qHTS for antagonist of cAMP-regulated guanine nucleotide exchange factor 4 (EPAC2) (AID 1645885; active = well fitted curve in the direction sought with a large enough effect; an effect the other way counts as inactive or inconclusive; also: potency is read from the fitted curve at half-maximal effect; nearly all actives have a fitted effect of over 25% in size); settings: EPAC2 Rap1B-BODIPY-GDP exchange fluorescence, biochemical; series mostly up to 114 µM
# [9] = NCATS anti-infectives library activity on HEK293 viability as a counter-qHTS vs the C. elegans viability qHTS (AID 1745854; active = well fitted curve in the direction sought with a large enough effect; an effect the other way counts as inactive or inconclusive); settings: HEK293 viability counter-screen; series mostly up to 41.8 µM
# How it was run: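 Cytotoxicity counter-screen to a worm viability qHTS: CellTiter-Glo luminescence read 10 min after reagent addition. Compounds (final up to 41.7 uM, a 1:5 dilution series) incubated 24 hr at 37C with 1,500 HEK293 cells per well; digitonin control.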
structure (smiles),measurement,setting,value
CN1CCN(CCC(=O)N2c3ccccc3Sc3ccc(C(F)(F)F)cc32)CC1,Potency,[1],0.0347 µM (active)
same,Potency,[2],inactive
same,Potency,[3],15 µM (active)
same,Potency,[4],23.7 µM (active)
O=C(Nc1ccc([N+](=O)[O-])cc1)Nc1ccc([N+](=O)[O-])cc1,Potency,[1],inactive
same,Potency,[2],inactive
same,Potency,[3],inactive
same,Potency,[4],inactive
O=C1OC2(c3ccccc31)c1cc(Br)c(O)c(Br)c1Oc1c2cc(Br)c(O)c1Br,Potency,[5],17.4 µM (active)
same,Potency,[2],12.3 µM (active)
CCCCCCCCCCCCOCCOCCOCCOCCOCCOCCOCCOCCOCCO,Potency,[1],12.3 µM (active)
same,Potency,[2],21.9 µM (active)
same,Potency,[4],11.9 µM (active)
CCCCc1cc2ccccc2c(OCCN(C)C)n1,Potency,[1],2.19 µM (active)
same,Potency,[2],inactive
same,Potency,[4],18.8 µM (active)
Oc1ccccc1C=NCc1ccccc1,Potency,[2],inactive
same,Potency,[3],inactive
same,Potency,[4],inactive
CC(=O)Nc1ccc(CC(=O)O)cc1,Potency,[1],inactive
same,Potency,[2],inactive
same,Potency,[3],inactive
same,Potency,[4],inactive
CO[C@H]1C=CO[C@@]2(C)Oc3c(C)c(O)c4c(O)c(c(/C=N/N5CCN(C)CC5)c(O)c4c3C2=O)NC(=O)/C(C)=C\C=C[C@H](C)[C@H](O)[C@@H](C)[C@@H](O)[C@@H](C)[C@H](OC(C)=O)[C@@H]1C,Potency,[1],inactive
same,outcome,[6],inactive
same,outcome,[7],inactive
same,Potency,[8],44.1 µM (active)
CCO[C@@H]1O[C@H](C(COCc2ccccc2)OCc2ccccc2)[C@H](OCc2ccccc2)[C@H]1O (some centres undefined),Potency,[1],11 µM (active)
same,Potency,[3],23.7 µM (active)
same,Potency,[4],21.1 µM (active)
Oc1c(Cl)cc(Cl)c(Cl)c1Cc1c(O)c(Cl)cc(Cl)c1Cl,Potency,[1],13.8 µM (active)
same,Potency,[2],1.55 µM (active)
same,Potency,[3],5.96 µM (active)
same,Potency,[4],5.96 µM (active)
Cc1ccc(O)c([C@H](CCN(C(C)C)C(C)C)c2ccccc2)c1,Potency,[1],2.45 µM (active) and 2.13 µM (active)
same,Potency,[2],inactive
same,Potency,[3],21.1 µM (active)
OC(C#CCN1CCCC1)(c1ccccc1)c1ccccc1,Potency,[1],12.3 µM (active)
same,Potency,[2],8.71 µM (active)
same,Potency,[3],inactive
same,Potency,[4],inactive
C[N+]1(CC2COC(c3ccccc3)(C3CCCCC3)O2)CCCCC1 (centres undefined),Potency,[1],1.55 µM (active)
same,Potency,[2],inactive
same,Potency,[3],21.1 µM (active)
same,Potency,[4],21.1 µM (active)
CCc1nn(CCCN2CCN(c3cccc(Cl)c3)CC2)c(=O)n1CCOc1ccccc1,Potency,[1],0.977 µM (active)
same,Potency,[2],inactive
Nc1ccc(S(=O)(=O)Nc2cnc3ccccc3n2)cc1,Potency,[1],inactive
same,Potency,[2],15.5 µM (active)
same,Potency,[3],inactive
same,Potency,[4],inactive
O=C1[C@H](CC[C@H](O)c2ccc(F)cc2)[C@@H](c2ccc(O)cc2)N1c1ccc(F)cc1,Potency,[1],15.5 µM (active) and 9.52 µM (active)
same,Potency,[3],23 µM (active)
Cc1ccc2c(Br)cc(Br)c(O)c2n1,Potency,[1],inactive
same,Potency,[2],inactive
same,Potency,[3],7.5 µM (active)
same,Potency,[4],2.37 µM (active)
C=C[C@@]1(C)CC(=O)[C@]2(O)[C@@]3(C)[C@@H](O)CCC(C)(C)[C@@H]3[C@H](O)[C@H](OC(C)=O)[C@@]2(C)O1,Potency,[1],inactive
same,Potency,[3],0.841 µM (active)
COc1ccc(CCN(C)CCCN2CCc3cc(OC)c(OC)cc3CC2=O)cc1OC,Potency,[1],inactive
same,Potency,[2],inactive
same,Potency,[3],inactive
same,Potency,[4],inactive
CCCc1ncc(C[n+]2ccccc2C)c(N)n1,Potency,[1],inactive
same,Potency,[2],inactive
CN1CCC[C@@H]1CCO[C@](C)(c1ccccc1)c1ccc(Cl)cc1,Potency,[3],21.1 µM (active)
same,Potency,[4],13.3 µM (active)
CC(C(=O)O)c1cccc(Oc2ccccc2)c1 (centres undefined),Potency,[1],inactive
same,Potency,[3],inactive
same,Potency,[4],inactive
CN1CCN(C2=Nc3cc(F)ccc3Cc3ccccc32)CC1,Potency,[1],5.49 µM (active)
same,Potency,[2],inactive
O=C(O)CCC(=O)Nc1ccc(S(=O)(=O)Nc2nccs2)cc1,Potency,[3],inactive
same,Potency,[4],inactive
O=C(O)P(=O)(O)O,Potency,[1],inactive
same,Potency,[2],inactive
same,outcome,[9],inactive
O=C(NC1CCN(CCc2c[nH]c3ccccc23)CC1)c1ccccc1,Potency,[1],1.23 µM (active)
same,Potency,[2],inactive
CCCCCCCCCCC[C@@H](C[C@@H]1OC(=O)[C@H]1CCCCCC)OC(=O)[C@H](CC(C)C)NC=O,Potency,[1],inactive
same,Potency,[2],2.75 µM (active)
same,Potency,[3],inactive
same,Potency,[4],inactive
same,outcome,[9],inactive
